Experimental data reported in PubChem BioAssay (EPA / NIEHS).
Results filed as inconclusive are left out. Activity calls are given as the source filed them. The calls were made as follows, unless noted: active = hit-call score of the fitted dose curve at least 0.9, where 1 is the maximum; inactive = score below 0.9.

Legend:
[1] = ACEA_ER_80hr: ACEA Biosciences xCELLigence Real-Time Cell Analysis on Estrogen Receptor Agonism for Proliferation (AID 2282667; active = hit-call score of the fitted dose curve at least 0.9, where 1 is the maximum); conditions: T47D proliferation, impedance (xCELLigence), 80 h
Procedure, shortened: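 Cell-growth kinetics were measured by impedance in T47D cells treated continuously with compound (top 100 uM final, 1:4 steps, 8 points). Activity at 80 h was scored as signal gain over the DMSO baseline.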

[2] = target: CCAAT/enhancer-binding protein beta (Homo sapiens) (UniProt P17676); assay: ATG_C_EBP_CIS: Attagene CIS-FACTORIAL HepG2 Assay for human CCAAT/Enhancer Binding Protein (C/EBP) beta (AID 2282927); conditions: HepG2 Attagene cis-factorial transcription factor reporter; actives raise or lower the signal
Procedure, shortened: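 Chemical-treated HepG2 cells (24 h) bearing cis-regulated reporter constructs were processed for total RNA, then reverse transcription, PCR amplification, fluorescent primer extension and fragment analysis; gain- and loss-of-signal were fitted against DMSO.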

[3] = ATG_CMV_CIS: Attagene CIS-FACTORIAL HepG2 Assay for human CMV (Internal Marker) (AID 2282928); conditions: HepG2 CMV promoter reporter, transcription factor profiling; actives raise or lower the signal;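 also: endpoint acts as a background internal control marker rather than a target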
Procedure, shortened: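 HepG2 cells transiently transfected with multiple cis-regulated reporter units; 24 h compound exposure. Reporter mRNA quantified by RT-PCR, 6-FAM primer-extension labeling, HpaI digestion and capillary electrophoresis; bidirectional fitting against DMSO baseline.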

[4] = ATG_DR4_LXR_CIS: Attagene CIS-FACTORIAL HepG2 Assay for human Liver X Receptor (LXR), DR4 submotif (AID 2282929); conditions: HepG2 Attagene DR4 cis-reporter, mRNA transcription; actives raise or lower the signal
Procedure, shortened: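 HepG2, transient MRTU transfection, cis-element (DR4) promoter; 24 h compound exposure; total RNA → oligo(dT) RT → PCR → 6-FAM primer extension → HpaI cut → CE. Gain/loss vs DMSO, bidirectional fit.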

[5] = target: Aryl hydrocarbon receptor (Homo sapiens) (UniProt P35869); assay: ATG_Ahr_CIS: Attagene CIS-FACTORIAL HepG2 Assay for human Aryl Hydrocarbon Receptor (Ahr) (AID 2282930); conditions: HepG2 AhR cis-factorial reporter transcription; actives raise or lower the signal
Procedure, shortened: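 Following 24 h of chemical dosing, transfected HepG2 liver cells with cis-driven reporter units were lysed for RNA; reporter mRNA was quantified via RT-PCR and capillary electrophoresis, and responses fitted bidirectionally from DMSO.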

[6] = ATG_AP_1_CIS: Attagene CIS-FACTORIAL HepG2 Assay for human Activator Protein 1 (AP-1) (AID 2282931); conditions: HepG2 Attagene cis-factorial AP-1 reporter mRNA; actives raise or lower the signal
Procedure, shortened: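 Transient MRTU transfection of HepG2 → 24 h chemical treatment → RNA isolation, RT-PCR, 6-FAM labelling, HpaI digest → capillary electrophoresis. Fit: bidirectional, DMSO negative control.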

[7] = ATG_AP_2_CIS: Attagene CIS-FACTORIAL HepG2 Assay for human Activator Protein 2 (AP-2) (AID 2282932); conditions: HepG2 AP-2 cis-reporter, Attagene transcription factor profiling; actives raise or lower the signal
Procedure, shortened: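 HepG2 cells were transiently transfected with multiple cis-promoter reporter transcription units and dosed for 24 h. Reporter mRNA was measured by RT-PCR with capillary electrophoresis fluorescence; bidirectional fits relative to DMSO baseline.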

[8] = ATG_BRE_CIS: Attagene CIS-FACTORIAL HepG2 Assay for human Bone Morphogenetic Protein (BMP) Response Element (BRE) (AID 2282933); conditions: HepG2 BMP response element reporter, Attagene transcription factor profiling; actives raise or lower the signal
Procedure, shortened: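 Endogenous transcription factor activity at a BMP response element was monitored in transfected HepG2 cells 24 h after dosing. Fluorescent RT-PCR products were resolved by capillary electrophoresis, and activity was fitted in both directions versus DMSO.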

[9] = target: Retinoic acid receptor alpha (Homo sapiens) (UniProt P10276); assay: ATG_DR5_RAR_CIS: Attagene CIS-FACTORIAL HepG2 Assay for human Retinoic Acid Receptor Alpha (RARE), DR5 submotif (AID 2282934); conditions: HepG2 Attagene cis-factorial RARE DR5 reporter, mRNA; actives raise or lower the signal;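 as to AC50: reporter responds to endogenous RAR alpha beta and gamma in HepG2 not RARA alone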
Procedure, shortened: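 Transfected HepG2 reporter cells are exposed to chemicals for 24 h. Then RNA is extracted and the DR5 element reporter transcript is measured by RT-PCR and capillary electrophoresis, with bidirectional curve fitting relative to DMSO.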

[10] = target: Transcription factor E2F1 (Homo sapiens) (UniProt Q01094); assay: ATG_E2F_CIS: Attagene CIS-FACTORIAL HepG2 Assay for human E2F Transcription Factor 1 (AID 2282935); conditions: HepG2 Attagene cis-reporter, E2F reporter RNA transcripts; actives raise or lower the signal
Procedure, shortened: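 HepG2 cells transiently transfected with multiplexed cis-element reporter units, dosed for 24 h. Reporter mRNA measured by RT-PCR, 6-FAM primer-extension labeling, HpaI digestion and capillary electrophoresis; bidirectional fit versus DMSO baseline.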

[11] = ATG_E_Box_CIS: Attagene CIS-FACTORIAL HepG2 Assay for human Enhancer Box (E-box) (AID 2282936); conditions: HepG2 E-box cis-reporter transcription, actives raise or lower the signal
Procedure, shortened: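 HepG2 cells transiently transfected with multiplexed cis-element reporter units sensing endogenous transcription factor activity; 24 h compound exposure. Reporter mRNA measured by RT-PCR, 6-FAM primer extension, HpaI digestion and capillary electrophoresis; bidirectional fit versus DMSO.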

[12] = ATG_M_61_CIS: Attagene CIS-FACTORIAL HepG2 Assay for M61 Transcription Factor (Internal Marker) (AID 2282937); conditions: HepG2 Attagene CIS-FACTORIAL M61 internal marker reporter; actives raise or lower the signal
Procedure, shortened: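 Human liver HepG2, transient MRTU transfection (cis promoter elements), 24 h compound. Total RNA → oligo(dT) RT → PCR → FAM label → HpaI → CE. Internal background marker; bidirectional fitting, DMSO = baseline.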

[13] = ATG_EGR_CIS: Attagene CIS-FACTORIAL HepG2 Assay for human Early Growth Response 1 (EGR1) (AID 2282938); conditions: HepG2 Attagene CIS-FACTORIAL EGR reporter mRNA; actives raise or lower the signal
Procedure, shortened: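 Transient transfection of human HepG2 with multiple cis-regulated reporter units, chemical exposure 24 h, total RNA isolated. Reverse transcription, PCR, fluorescent labelling and capillary electrophoresis quantify reporter transcripts; activity fitted bidirectionally against DMSO.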

[14] = ATG_M_19_CIS: Attagene CIS-FACTORIAL HepG2 Assay for M19 Transcription Factor (Internal Marker) (AID 2282939); conditions: HepG2 Attagene CIS-FACTORIAL M19 internal marker reporter; actives raise or lower the signal
Procedure, shortened: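 Background-control endpoint from a multiplexed HepG2 reporter panel. Cells carrying cis-regulated reporter constructs are treated 24 h, then reporter transcripts are amplified, fluorescently labelled and sized by capillary electrophoresis. DMSO defines baseline.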

[15] = ATG_ERE_CIS: Attagene CIS-FACTORIAL HepG2 Assay for Estrogen Response Element (ERE) (AID 2282940); conditions: HepG2 ERE cis-reporter, Attagene RNA transcript; actives raise or lower the signal
Procedure, shortened: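 Cells used were human hepatoma HepG2, transfected with multiple reporter transcription units under cis-regulatory promoters. Reporter mRNA, read 24 h post-dosing via fluorescent RT-PCR products on capillary electrophoresis, was fitted bidirectionally relative to DMSO.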

[16] = ATG_Ets_CIS: Attagene CIS-FACTORIAL HepG2 Assay for human Erythroblast Transformation Specific (ETS) (AID 2282941); conditions: HepG2 ETS cis-reporter transcription, actives raise or lower the signal
Procedure, shortened: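 HepG2 cells transiently transfected with cis-promoter reporter transcription units were dosed for 24 h; reporter mRNA was measured by RT-PCR, 6-FAM primer extension, HpaI digestion and capillary electrophoresis, with bidirectional fitting against DMSO baseline.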

[17] = ATG_GATA_CIS: Attagene CIS-FACTORIAL HepG2 Assay for human GATA Binding Protein (AID 2282944); conditions: HepG2 GATA cis-element reporter, Attagene multiplex mRNA; actives raise or lower the signal
Procedure, shortened: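 Endogenous transcription factor activity was captured through cis-promoter-driven reporters in transfected HepG2 cells. After 24 h exposure, reporter transcripts were quantified by RT-PCR with fluorescent capillary electrophoresis, and responses fitted both directions against DMSO.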

[18] = target: Hepatocyte nuclear factor 3-beta (Homo sapiens) (UniProt Q9Y261); assay: ATG_FoxA2_CIS: Attagene CIS-FACTORIAL HepG2 Assay for human Forkhead box A2 (FOXA2) (AID 2282942); conditions: HepG2 cis-reporter transcription factor activity, 24 h; actives raise or lower the signal
Procedure, shortened: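 Transient MRTU transfection of HepG2 liver cells; 24 h treatment; total RNA → oligo(dT) RT → PCR → FAM primer extension → HpaI cut → CE. Bidirectional fit vs DMSO.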

[19] = ATG_FoxO_CIS: Attagene CIS-FACTORIAL HepG2 Assay for human Forkhead box O (FoxO) (AID 2282943); conditions: HepG2 Attagene cis-reporter, FoxO element, mRNA; actives raise or lower the signal
Procedure, shortened: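 24 h chemical exposure, HepG2 with transient cis-MRTU transfection. RNA extraction, oligo(dT) RT, reporter-specific PCR, primer-extension labelling, HpaI digestion, CE fragment analysis; bidirectional fit, DMSO baseline.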

Measured: AC50

Aryl hydrocarbon receptor (Homo sapiens), sequence (P35869 whole entry, looked up): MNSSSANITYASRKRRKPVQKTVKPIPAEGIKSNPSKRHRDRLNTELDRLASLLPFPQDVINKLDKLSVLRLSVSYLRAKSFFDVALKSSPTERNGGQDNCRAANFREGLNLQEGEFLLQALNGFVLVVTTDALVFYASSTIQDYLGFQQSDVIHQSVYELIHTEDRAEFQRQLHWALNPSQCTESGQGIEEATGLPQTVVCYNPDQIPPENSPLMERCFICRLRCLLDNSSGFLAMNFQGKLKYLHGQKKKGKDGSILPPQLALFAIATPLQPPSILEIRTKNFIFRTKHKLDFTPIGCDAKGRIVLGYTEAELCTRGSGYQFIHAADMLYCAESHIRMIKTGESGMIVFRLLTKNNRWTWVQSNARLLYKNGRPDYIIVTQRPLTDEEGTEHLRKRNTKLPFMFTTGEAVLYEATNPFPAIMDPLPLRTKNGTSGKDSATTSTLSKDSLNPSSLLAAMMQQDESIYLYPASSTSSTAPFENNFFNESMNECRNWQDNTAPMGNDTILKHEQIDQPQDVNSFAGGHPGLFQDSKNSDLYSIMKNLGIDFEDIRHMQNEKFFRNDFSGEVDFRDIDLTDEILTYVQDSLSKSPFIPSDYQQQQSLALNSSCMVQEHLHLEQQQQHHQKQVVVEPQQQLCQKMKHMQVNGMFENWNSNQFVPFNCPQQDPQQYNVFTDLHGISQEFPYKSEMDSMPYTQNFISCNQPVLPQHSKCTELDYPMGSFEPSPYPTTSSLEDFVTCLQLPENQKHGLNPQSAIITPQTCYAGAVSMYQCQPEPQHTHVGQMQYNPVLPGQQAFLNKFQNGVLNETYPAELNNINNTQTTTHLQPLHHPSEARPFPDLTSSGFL
Transcription factor E2F1 (Homo sapiens), sequence (Q01094 whole entry, looked up): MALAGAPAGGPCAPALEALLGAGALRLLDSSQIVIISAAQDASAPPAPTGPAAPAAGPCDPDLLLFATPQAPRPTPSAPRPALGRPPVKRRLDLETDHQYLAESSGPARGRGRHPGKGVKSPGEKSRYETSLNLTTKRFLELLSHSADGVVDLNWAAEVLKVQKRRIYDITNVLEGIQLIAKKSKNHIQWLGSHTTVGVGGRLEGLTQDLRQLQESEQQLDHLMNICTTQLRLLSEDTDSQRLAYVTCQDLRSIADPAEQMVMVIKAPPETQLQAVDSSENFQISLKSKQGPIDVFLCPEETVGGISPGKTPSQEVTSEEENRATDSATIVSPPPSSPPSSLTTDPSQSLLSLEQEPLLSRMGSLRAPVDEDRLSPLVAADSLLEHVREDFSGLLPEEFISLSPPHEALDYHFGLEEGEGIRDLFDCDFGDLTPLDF
CCAAT/enhancer-binding protein beta (Homo sapiens), sequence (P17676 whole entry, looked up, the tested form may be a part): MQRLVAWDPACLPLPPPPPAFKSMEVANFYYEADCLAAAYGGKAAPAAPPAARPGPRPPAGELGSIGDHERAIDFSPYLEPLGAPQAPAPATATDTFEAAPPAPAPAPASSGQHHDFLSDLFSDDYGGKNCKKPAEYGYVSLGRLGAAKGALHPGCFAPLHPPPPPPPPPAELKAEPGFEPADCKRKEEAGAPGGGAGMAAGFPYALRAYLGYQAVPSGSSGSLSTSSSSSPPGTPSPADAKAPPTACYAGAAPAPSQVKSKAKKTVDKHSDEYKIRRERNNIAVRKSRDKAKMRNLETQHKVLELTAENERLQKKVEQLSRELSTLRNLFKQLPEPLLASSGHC
Retinoic acid receptor alpha (Homo sapiens), sequence (P10276 whole entry, looked up): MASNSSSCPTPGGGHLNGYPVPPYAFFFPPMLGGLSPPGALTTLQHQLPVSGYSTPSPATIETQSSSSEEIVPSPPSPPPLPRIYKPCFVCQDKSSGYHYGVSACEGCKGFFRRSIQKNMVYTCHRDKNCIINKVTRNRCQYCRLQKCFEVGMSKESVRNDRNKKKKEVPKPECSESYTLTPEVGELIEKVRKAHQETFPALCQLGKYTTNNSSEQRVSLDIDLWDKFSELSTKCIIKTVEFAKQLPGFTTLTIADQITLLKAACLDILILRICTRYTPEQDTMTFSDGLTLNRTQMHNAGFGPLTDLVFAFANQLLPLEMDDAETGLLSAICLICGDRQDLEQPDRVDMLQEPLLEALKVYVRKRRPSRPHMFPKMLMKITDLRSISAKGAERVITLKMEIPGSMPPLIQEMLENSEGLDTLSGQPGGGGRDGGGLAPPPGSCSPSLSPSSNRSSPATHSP
Hepatocyte nuclear factor 3-beta (Homo sapiens), sequence (Q9Y261 whole entry, looked up): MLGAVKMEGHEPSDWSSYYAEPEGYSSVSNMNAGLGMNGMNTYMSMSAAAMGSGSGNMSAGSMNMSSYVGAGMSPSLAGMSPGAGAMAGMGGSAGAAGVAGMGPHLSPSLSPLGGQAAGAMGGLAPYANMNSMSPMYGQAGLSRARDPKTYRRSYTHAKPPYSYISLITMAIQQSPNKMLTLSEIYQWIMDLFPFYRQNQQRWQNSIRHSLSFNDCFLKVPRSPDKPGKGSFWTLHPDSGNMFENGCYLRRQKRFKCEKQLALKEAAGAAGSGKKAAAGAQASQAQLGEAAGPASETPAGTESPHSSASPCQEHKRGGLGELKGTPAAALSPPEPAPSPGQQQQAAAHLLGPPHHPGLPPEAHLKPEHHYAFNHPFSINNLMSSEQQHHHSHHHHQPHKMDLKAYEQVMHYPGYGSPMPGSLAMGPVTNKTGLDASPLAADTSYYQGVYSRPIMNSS

COc1ccccc1C=O
inactive: [1] | [2] | [3] | [4] | [5] | [6] | [7] | [8] | [9] | [10] | [11] | [12] | [13] | [14] | [15] | [16] | [17]

CCOC(=O)CCC(C)=O
inactive: [1] | [2] | [3] | [5] | [6] | [7] | [8] | [9] | [10] | [11] | [12] | [13] | [14] | [15] | [16] | [18] | [19] | [17]

CCN(CC)c1ccc(C=O)cc1
inactive: [2] | [3] | [6] | [7] | [8] | [10] | [11] | [12] | [13] | [15] | [19] | [17]
active: [1] 0.0998 µM | [14] 25.8 µM | [16] 26 µM

CN(C(=O)C(F)(F)C(F)(F)C(F)(F)F)[Si](C)(C)C
inactive: [1] | [2] | [4] | [5] | [6] | [7] | [8] | [9] | [10] | [12] | [13] | [14] | [15] | [16] | [18] | [19] | [17]

COCCOCCC[Si](C)(O[Si](C)(C)C)O[Si](C)(C)C
active: [1] 0.437 µM | [6] 1.53 µM | [7] 60.1 µM | [8] 9.13 µM | [9] 8.84 µM
inactive: [2] | [5] | [10] | [11] | [12] | [13] | [14] | [15] | [16] | [18] | [19] | [17]

O=S(=O)(O)CCC(F)(F)C(F)(F)C(F)(F)C(F)(F)F
inactive: [1] | [2] | [4] | [6] | [7] | [8] | [9] | [10] | [11] | [12] | [13] | [14] | [15] | [16] | [18] | [19] | [17]

OCCCCC(F)(F)C(F)(F)C(F)(F)C(F)(F)F
inactive: [1] | [2] | [3] | [4] | [6] | [7] | [8] | [9] | [10] | [11] | [12] | [13] | [14] | [15] | [16] | [19] | [17]

O=C1C=CC(=O)N1c1ccccc1
inactive: [1] | [2] | [3] | [5] | [6] | [7] | [8] | [9] | [10] | [12] | [13] | [14] | [15] | [16] | [18] | [17]

OC(O)C(F)(F)C(F)(F)F
active: [3] 117 µM | [4] 150 µM | [6] 96 µM
inactive: [1] | [2] | [7] | [8] | [9] | [10] | [11] | [12] | [13] | [14] | [15] | [16] | [18] | [19] | [17]

OCCC(O)CO (stereo unspecified)
inactive: [1] | [2] | [3] | [5] | [6] | [7] | [8] | [10] | [11] | [12] | [13] | [14] | [15] | [16] | [19] | [17]

Cc1ccc([N+](=O)[O-])c(C)c1
inactive: [2] | [5] | [6] | [7] | [8] | [10] | [11] | [12] | [13] | [14] | [15] | [16] | [18] | [17]
active: [1] 22.4 µM

CCOC(C=C(C)CCC=C(C)C)OCC
inactive: [1] | [2] | [3] | [6] | [7] | [8] | [9] | [10] | [11] | [12] | [13] | [14] | [15] | [16] | [17]

NC(=O)C(F)(F)C(F)(F)C(F)(F)C(F)F
inactive: [1] | [2] | [4] | [6] | [7] | [8] | [9] | [10] | [11] | [12] | [13] | [14] | [15] | [16] | [18] | [19] | [17]

CC(C)OC=O
inactive: [1] | [2] | [3] | [4] | [5] | [6] | [7] | [8] | [10] | [12] | [13] | [14] | [15] | [16] | [18] | [19] | [17]

OCC(F)(F)C(F)(F)C(F)(F)C(F)(F)C(F)(F)C(F)(F)CO
inactive: [2] | [3] | [4] | [5] | [6] | [7] | [8] | [9] | [10] | [11] | [12] | [13] | [14] | [16] | [18] | [19] | [17]
active: [1] 0.291 µM | [15] 0.0909 µM
